Screens deposited in PubChem by National Center for Advancing Translational Sciences (NCATS).
BAZ2B block: BAZ2B (human) inhibition. Q9UIF8. AlphaScreen BAZ2B-H3K14Ac peptide displacement. Potency, µM (top dose mostly 114 µM), for inactives: at the top dose activity change, negative = inhibition, hits mostly inhibitors. hit rate 4.4% among 360,000. AID 504333; also: potency is read from the fitted curve at half-maximal effect; % is scaled to controls: 0 for no effect and ±100 for the full control effect; nearly all actives have a fitted effect of over 60% in size
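In this displacement format the biotinylated H3(5-23) peptide acetylated at Lys14 serves as ligand at 50 nM, with BAZ2B at 50 nM in PBS pH 7.4 containing 0.01% Tween-20. Donor and acceptor beads are 10 ug/mL final.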
PLK1 PBD inh: blocks phosphopeptide binding to human PLK1 polo-box domain. hit rate 2.8% among 360,000. Potency, µM, without a hit: max response, negative = inhibition, most hits filed as inhibitors. Plk1 PBD binding of FITC phosphopeptide, fluorescence polarization; also: potency is read from the fitted curve at half-maximal effect; series mostly up to about 57 µM; % is scaled to controls: 0 for no effect and ±100 for the full control effect; nearly all actives have a fitted effect of over 65% in size
HP1b binding inh: inhibitors of HP1-beta chromodomain binding to methylated histone tails; P83916; AlphaScreen HP1-beta / biotin-H3K9me3 peptide binding; Potency, µM (series often up to 114 µM), inactives show top-dose activity change, negative = inhibition, usual class: inhibitors; hit rate 0.56% among 390,000; AID 540317; also: potency is read from the fitted curve at half-maximal effect; nearly all actives have a fitted effect of over 70% in size
Target sequence (P83916 whole entry, looked up): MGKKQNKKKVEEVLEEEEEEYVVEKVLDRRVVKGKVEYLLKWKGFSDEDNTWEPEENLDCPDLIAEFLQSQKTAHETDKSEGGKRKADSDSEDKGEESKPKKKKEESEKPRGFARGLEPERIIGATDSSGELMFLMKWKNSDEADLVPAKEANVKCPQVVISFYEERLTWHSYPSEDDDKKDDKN
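HP1-beta protein (50 nM final) preincubated 30 min at room temperature with biotinylated H3(1-18)K9me3 peptide (50 nM) in PBS pH 7.4, 0.01% Tween-20, then compound added for 30 min. AlphaScreen streptavidin donor/nickel chelate acceptor beads (10 ug/mL final), 30 min dark, luminescence read.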
G9a block: blocks human histone lysine methyltransferase G9a. G9a H3K9 monomethylation, AlphaScreen, 2 h. hit rate 8.8% among 350,000. Potency, µM (series often up to 102 µM), without a hit: at the top dose activity, negative = inhibition, actives largely listed as inhibitors; also: potency is read from the fitted curve at half-maximal effect; % is scaled to controls: 0 for no effect and ±100 for the full control effect; nearly all actives have a fitted effect of over 75% in size
Target sequence (Q96KQ7 913-1193 limits assumed): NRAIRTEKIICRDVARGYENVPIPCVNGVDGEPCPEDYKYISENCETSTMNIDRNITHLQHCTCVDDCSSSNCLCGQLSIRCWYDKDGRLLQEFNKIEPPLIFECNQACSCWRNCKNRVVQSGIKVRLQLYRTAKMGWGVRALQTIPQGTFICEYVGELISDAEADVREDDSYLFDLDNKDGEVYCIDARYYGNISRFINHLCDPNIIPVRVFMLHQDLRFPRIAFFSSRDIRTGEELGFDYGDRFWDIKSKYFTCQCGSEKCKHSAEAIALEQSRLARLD
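Quantitative HTS format: methyltransferase activity on a biotin-tagged H3K9 peptide is measured by AlphaScreen, using a rabbit anti-monomethyl-H3K9 antibody with streptavidin donor and anti-IgG acceptor beads. Final levels are 20 nM enzyme, 500 nM peptide, 20 uM SAM; 2 h RT.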
JMJD2A Tudor: JMJD2A Tudor domain (human) inhibition. O75164. AlphaScreen JMJD2A-Tudor / H3K4me3 peptide binding. Potency, µM (doses to about 114 µM), without a hit: top-dose activity change, negative = inhibition, actives largely listed as inhibitors. hit rate 4.4% among 390,000. AID 504339; also: potency is read from the fitted curve at half-maximal effect; % is scaled to controls: 0 for no effect and ±100 for the full control effect; nearly all actives have a fitted effect of over 50% in size
PI5P4K alpha inh: inhibitors of human PI5P4K alpha | max response, % | hit rate 1.2% among 330,000 | PI5P4Kalpha enzyme, ADP-Glo luminescence, 60 min; hits give low values; active = max response of -50% or lower; inconclusive = between -30% and -50%; inactive = -30% or higher; also: value at the top dose of about 77 µM; % is scaled to controls: 0 for no effect and ±100 for the full control effect
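ADP-Glo luminescence end-point after a 60 min room-temperature kinase reaction. PI5P4Kalpha and substrate in HEPES pH 7.4 buffer with EGTA, 0.1% CHAPS and 5% DMSO; ATP at 5 microM final.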
* hit, by the source's call; ? = inconclusive; . = no result given; ! = repeats disagree; [ ] = dose if it differs, or a comment. The list is not random: actives were taken first. Their share in the collection is about 12%. Unless noted, calls follow the shape of the dose curve; as a rule, active = well fitted curve in the direction sought with a large enough effect; inconclusive = small, poorly fitted or top-dose-only effect, or another doubt; inactive = no such curve, though single readings can be large; an effect the other way counts as inactive or inconclusive.

SMILES	BAZ2B block	PLK1 PBD inh	HP1b binding inh	G9a block	JMJD2A Tudor	PI5P4K alpha inh
O=C(NCc1ccccc1)C12CC3CC(CC(C3)C1)C2	?	0%	27%	32µM*	-20%	-3
CCOC(=O)C1=C(C)N(c2ccc(OCC)cc2)C(=O)/C1=C\c1ccco1	8.9µM*	-30%	45µM*	?	22µM*	-4
COc1cc(-c2c(C#N)c(N)nc3c2CCCC3)ccc1O	-12%	3.4µM*	-7%	-33%	-29%[11.4 µM]	?
COc1ccc2nc(C)cc(Sc3nc4ccccc4s3)c2c1	19%	24µM*	34%	14µM*	79µM*	-3
COc1ccc(CNc2n[nH]c(-c3ccco3)n2)cc1OC	?	.	35%	-2%[59 µM]	-18%	.
CC(=O)N1c2ccc(S(=O)(=O)NCCC(=O)NCCc3ccc(C)cc3)cc2CC1C (centres undefined)	-16%	30µM*	12%	2%[59 µM]	?	-5
CNC(=S)N1CCN(c2nc(-c3ccc(Cl)cc3)cs2)CC1	0%	0%	-11%	12%	-14%	8
S=c1[nH]nc(COc2ccc(Cl)cc2)n1-c1ccccc1	-5%	-3%	23%	15%[0.501 µM]	-19%	-8
COc1ccc(-c2[nH]c(-c3ccccc3)nc2SCC(=O)NC2CCCC2)cc1	?	-7%	?	-48%[59 µM]	?	-6
O=C(CCCSc1nc2ccccc2s1)Nc1nccs1	2%	-6%	37%	-35%[59 µM]	16%	-1
C/C(CCC1CC(C)(C)OC1=O)=N\NC(N)=S (centres undefined)	?	4%	-8%	8.9µM*	79µM*	1
COc1ccc(C2CC(=O)C(C=NCCN3CCN(C(C)=O)CC3)=C(O)C2)cc1 (centres undefined)	0%	-10%	35%	-12%[59 µM]	-6%	.
Cc1ccc(NC(=O)CNS(=O)(=O)c2cccs2)cc1F	-36%	3%	24%	79µM*	-10%	-3
O=C(CN1C(=O)c2ccccc2C1=O)OCC(=O)N1CCCCC1	.	-4%	13%	.	-21%	-7
CN(C)c1ccc(O)c2c1CC1CC3[C@@H](N(C)C)C(=O)C(C(N)=O)C(=O)[C@]3(O)C(=O)C1C2=O (some centres undefined)	.	-6%	16%	.	8.9µM*	-8
COc1ccc(NC(=O)N(C)C[C@H]2Oc3cc(Br)ccc3S(=O)(=O)N([C@H](C)CO)C[C@@H]2C)cc1	.	-7%	.	.	.	0
COc1cc(/C=C2\SC(=S)N(C(Cc3ccccc3)C(=O)O)C2=O)ccc1O (centres undefined)	35µM*	10%	?	.	-32%	-9
COc1ccc(-c2cc(C(=O)N(C)CC(=O)Nc3cccc(F)c3)c3ccccc3n2)cc1	10%	-7%	0%	?	-27%	3
CN(C)c1ccc(C=c2c3ccccc3n3c2c2c([n+]3C)CCCC2)cc1	.	-26%	?	.	28µM*	-4
COc1ccc(C(=O)c2ncc(C(F)(F)F)cc2Cl)cc1	7%	24µM*	5%	8%	?	2
CCc1ccccc1N1CC(c2nc3ccccc3n2CCCOc2ccc(Cl)cc2)CC1=O (centres undefined)	-13%	.	9%	-36%[59 µM]	-28%	.
CC(C)(CNC(=O)CC1C(=O)NCCN1Cc1cccc(F)c1F)N1CCOCC1 (centres undefined)	-3%	-3%	24%	-5%[59 µM]	-12%	-1
COc1cccc(C(=O)CSc2nnc(CNc3nc(-c4ccccc4)cs3)n2C)c1	-14%	-6%	-19%	8.9µM*	-31%	3
CCC(Cc1ccccc1)NC(=O)c1ccc2nc(N3CCC(C)CC3)sc2c1 (centres undefined)	-33%	.	36%	-4%[59 µM]	0%	.
Cc1scc(-c2n[nH]c(=S)n2C(C)c2ccccc2)c1C (centres undefined)	?	-4%	16%	2µM*	79µM*	-7
SMILES	BAZ2B block	PLK1 PBD inh	HP1b binding inh	G9a block	JMJD2A Tudor	PI5P4K alpha inh
COc1ccc(C(c2nnnn2Cc2ccc(F)cc2)N2CCN(c3ccc(OC)cc3)CC2)cc1 (centres undefined)	?	-1%	?	32µM*	?	-1
Nc1ncnc2c1c(I)cn2C1OC(CO)C(O)C1O (centres undefined)	.	.	.	-21%[59 µM]	.	.
O=C(CCN1C(=O)C2C3C=CC(C3)C2C1=O)Nc1ccccn1 (centres undefined)	2%	2%	18%	-5%[59 µM]	-14%	-7
Cc1ccccc1C(=O)NC1(C(F)(F)F)N=C(c2ccccc2)N(Cc2ccccc2)C1=O (centres undefined)	-10%	.	16%	?	-6%	.
COc1ccc(CCN(C)C(=O)CSc2nnc(C3CC3)n2N)cc1OC	-5%	?	28%	40µM*	-1%	-5
Cc1ccc(-c2nn(-c3ccccc3)cc2/C=C2\SC(=S)N(CC(=O)O)C2=O)cc1	22µM*	30µM*	-24%[57 µM]	35µM*	40µM*	-7
CCn1c(SCc2ccc(Cl)c(Cl)c2)nnc1C(C)NC(=O)c1ccc(OC)cc1 (centres undefined)	?	4%	12%	22%[59 µM]	-13%	1
CCCSC1=NC2(CCN(C(=O)NC3CCCCC3)CC2)N=C1c1ccc(C)cc1	9%[57.1 µM]	.	0%	-12%[59 µM]	-17%	.
CCN(CC)C(=O)Cn1cc(S(=O)(=O)CC(=O)Nc2ccc3c(c2)OCCO3)c2ccccc21	.	-3%	40%	56µM*	4%	-1
NC(N)=N/N=C(\N=Nc1ccccc1)c1ccc(Cl)cc1	.	0%	?	.	22µM*	-9
CC(C)CNC(=S)N1CCN(Cc2ccc3c(c2)OCO3)CC1	22µM*	2%	25µM*	16µM*	20µM*	1
O=Cc1c[nH]c2ccccc12	.	.	25%	.	-11%	.
O=C(CSc1nc2ccccc2c(=O)[nH]1)Nc1ccc(C(=O)O)cc1	?	-12%	5%	?	-12%	-88*
COCCCNC(=S)Nc1cc2oc3ccccc3c2cc1OC	?	4%	35%	29%	-23%	7
O=C(O)C(Cc1ccccc1)n1c(=S)[nH]c2ccccc2c1=O (centres undefined)	-10%	?	48%	?	14µM*	0
Cc1cc(C(=O)O)ccc1-n1c(C)cc(C=C2C(=O)c3ccccc3C2=O)c1C	-35%	?	-15%	28µM*	?	-20
C#CCOCCOCCOCCNc1nc(N2CCN(C(=O)Cn3cc(CCCCN)nn3)CC2)nc(N2CCN(C(=O)[C@H]([C@@H](C)CC)n3cc(CCCCN)nn3)CC2)n1	5%	-4%	25%	-15%[2.33 µM]	-20%	-13
CSC(SC)=C(C#N)C(=O)c1ccccc1	-18%	11µM*	-20%	50µM*	-3%	-9
O=c1[nH]c(-c2ccccc2)nnc1-c1ccccc1	-6%	-1%	9%	-2%	-4%	3
O=S(=O)(NCc1ccccc1)c1cccc2cccnc12	-4%	-5%	38%	16%[12.7 µM]	-4%	4
CCCCCCCCCCC/C=C\C/C=C\CCCC(=O)O	.	.	.	9%[59 µM]	.	.
O=C(COc1ccc(F)cc1Cl)Nc1ccc(S(=O)(=O)Nc2nccs2)cc1	-2%	-14%	5%	32µM*	-24%	2
